# Measured values as given in PMC7862700, “An all-to-all approach to the identification of sequence-specific readers for epigenetic DNA modifications on cytosine”.
# Key:
# Assay in all cases: DAPPL (digital affinity profiling via proximity ligation, sequencing); 10 mM Tris-HCl pH 7.5, 50 mM NaCl, 1 mM DTT, 4% glycerol, room temperature, 30 min; GST-TFs on glutathione beads, 16-mer random dsDNA library, 0.1% formaldehyde crosslink after washing; high values mean tight binding
# FLI1 = target: T1, FLI1 (Homo sapiens, UniProt Q01543 1-452); details: protein: recombinant; tags: N-terminal GST; dsDNA, one strand shown
# T1 sequence: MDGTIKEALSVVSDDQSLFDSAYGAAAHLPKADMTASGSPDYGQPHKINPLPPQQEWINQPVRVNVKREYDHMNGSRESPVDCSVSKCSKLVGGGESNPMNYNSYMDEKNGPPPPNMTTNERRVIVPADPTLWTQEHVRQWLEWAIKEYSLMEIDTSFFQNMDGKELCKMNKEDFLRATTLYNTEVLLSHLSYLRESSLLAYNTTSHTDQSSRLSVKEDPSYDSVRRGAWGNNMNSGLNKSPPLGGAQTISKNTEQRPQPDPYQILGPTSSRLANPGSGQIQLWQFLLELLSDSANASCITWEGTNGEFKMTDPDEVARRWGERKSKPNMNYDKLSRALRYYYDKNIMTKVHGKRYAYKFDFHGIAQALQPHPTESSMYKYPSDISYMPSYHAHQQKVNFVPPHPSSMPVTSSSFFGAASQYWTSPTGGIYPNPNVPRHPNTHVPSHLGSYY
# In short: (§1)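 Human transcription factors carrying a GST fusion were produced in yeast, bound to glutathione beads, tagged with DNA barcodes and pooled together with a tag-only sample. Each pool was held with 200 nmole of a random double-stranded 16-mer DNA library in Tris/NaCl/DTT/glycerol buffer for 30 min at room temperature, then washed, crosslinked in 0.1% formaldehyde, proximity-ligated with BsaI/T4 ligase (1 h, 37 °C), PCR-amplified and sequenced on an Illumina NextSeq500. Binding signal is the read frequency of each hexamer for a given factor divided by its frequency in the tag-only sample.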
# ELK1 = target: T2, ELK1 (Homo sapiens, UniProt P19419 1-428); details: protein: recombinant; tags: N-terminal GST; dsDNA, one strand shown
# T2 sequence: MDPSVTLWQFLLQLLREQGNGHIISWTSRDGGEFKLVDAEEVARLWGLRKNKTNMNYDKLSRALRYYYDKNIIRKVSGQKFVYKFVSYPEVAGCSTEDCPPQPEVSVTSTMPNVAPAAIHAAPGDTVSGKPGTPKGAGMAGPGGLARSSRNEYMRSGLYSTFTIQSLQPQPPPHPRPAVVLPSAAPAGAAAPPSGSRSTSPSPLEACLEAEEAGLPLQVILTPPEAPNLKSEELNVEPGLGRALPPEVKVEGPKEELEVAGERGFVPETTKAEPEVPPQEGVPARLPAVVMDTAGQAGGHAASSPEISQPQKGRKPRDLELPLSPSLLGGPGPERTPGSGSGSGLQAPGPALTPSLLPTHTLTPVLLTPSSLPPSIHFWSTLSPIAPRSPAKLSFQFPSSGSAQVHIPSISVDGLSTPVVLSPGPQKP
# In short: as §1
# GABPA = target: T3, GABPA (Homo sapiens, UniProt Q06546 1-454); details: protein: recombinant; tags: N-terminal GST; dsDNA, one strand shown
# T3 sequence: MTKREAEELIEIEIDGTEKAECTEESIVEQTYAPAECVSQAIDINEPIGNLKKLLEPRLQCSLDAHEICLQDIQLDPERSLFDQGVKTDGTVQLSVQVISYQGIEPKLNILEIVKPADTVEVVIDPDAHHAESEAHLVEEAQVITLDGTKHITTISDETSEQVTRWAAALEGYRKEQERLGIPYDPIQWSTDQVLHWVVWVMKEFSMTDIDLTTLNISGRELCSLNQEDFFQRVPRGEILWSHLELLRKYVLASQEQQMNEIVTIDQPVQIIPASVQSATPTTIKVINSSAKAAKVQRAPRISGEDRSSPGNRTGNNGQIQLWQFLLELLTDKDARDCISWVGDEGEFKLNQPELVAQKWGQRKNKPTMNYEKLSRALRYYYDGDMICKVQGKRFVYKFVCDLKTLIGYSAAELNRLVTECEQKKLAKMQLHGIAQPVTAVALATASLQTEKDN
# In short: as §1
# ERG = target: T4, ERG (Homo sapiens, UniProt P11308 1-479); details: protein: recombinant; tags: N-terminal GST; dsDNA, one strand shown
# T4 sequence: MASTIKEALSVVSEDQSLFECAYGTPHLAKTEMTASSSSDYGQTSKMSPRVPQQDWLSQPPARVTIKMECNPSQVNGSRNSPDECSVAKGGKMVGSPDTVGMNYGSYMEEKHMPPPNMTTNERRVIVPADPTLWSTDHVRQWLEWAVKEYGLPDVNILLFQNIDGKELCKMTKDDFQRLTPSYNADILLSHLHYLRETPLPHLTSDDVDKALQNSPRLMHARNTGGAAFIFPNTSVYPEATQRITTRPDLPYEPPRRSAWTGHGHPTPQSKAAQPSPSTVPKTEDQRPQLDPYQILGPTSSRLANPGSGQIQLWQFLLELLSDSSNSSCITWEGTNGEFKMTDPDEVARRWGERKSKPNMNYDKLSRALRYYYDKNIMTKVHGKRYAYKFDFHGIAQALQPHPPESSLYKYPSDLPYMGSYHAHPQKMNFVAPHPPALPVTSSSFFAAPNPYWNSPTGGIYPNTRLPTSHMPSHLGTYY
# In short: as §1
# ELF1 = ELF1 (Homo sapiens, UniProt P32519 1-619); details: protein: recombinant; tags: N-terminal GST; dsDNA, one strand shown
# In short: as §1
# EHF = target: T5, EHF (Homo sapiens, UniProt Q9NZC4 1-300); details: protein: recombinant; tags: N-terminal GST; dsDNA, one strand shown
# T5 sequence: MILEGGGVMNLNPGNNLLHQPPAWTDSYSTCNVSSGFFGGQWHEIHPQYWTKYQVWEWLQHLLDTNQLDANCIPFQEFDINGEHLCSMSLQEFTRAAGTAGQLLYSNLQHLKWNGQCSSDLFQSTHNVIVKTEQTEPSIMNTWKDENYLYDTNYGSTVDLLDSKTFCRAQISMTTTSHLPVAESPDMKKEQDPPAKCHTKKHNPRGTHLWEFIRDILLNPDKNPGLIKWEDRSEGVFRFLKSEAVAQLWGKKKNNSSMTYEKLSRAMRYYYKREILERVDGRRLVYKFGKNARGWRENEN
# In short: as §1
# SPI1 = SPI1 (Homo sapiens, UniProt P17947 1-270); details: protein: recombinant; tags: N-terminal GST; dsDNA, one strand shown
# In short: as §1
# SPIB = SPIB (Homo sapiens, UniProt Q01892 1-262); details: protein: recombinant; tags: N-terminal GST; dsDNA, one strand shown
# In short: as §1
# ELK3 = target: T6, ELK3 (Homo sapiens, UniProt P41970 1-407); details: protein: recombinant; tags: N-terminal GST; dsDNA, one strand shown
# T6 sequence: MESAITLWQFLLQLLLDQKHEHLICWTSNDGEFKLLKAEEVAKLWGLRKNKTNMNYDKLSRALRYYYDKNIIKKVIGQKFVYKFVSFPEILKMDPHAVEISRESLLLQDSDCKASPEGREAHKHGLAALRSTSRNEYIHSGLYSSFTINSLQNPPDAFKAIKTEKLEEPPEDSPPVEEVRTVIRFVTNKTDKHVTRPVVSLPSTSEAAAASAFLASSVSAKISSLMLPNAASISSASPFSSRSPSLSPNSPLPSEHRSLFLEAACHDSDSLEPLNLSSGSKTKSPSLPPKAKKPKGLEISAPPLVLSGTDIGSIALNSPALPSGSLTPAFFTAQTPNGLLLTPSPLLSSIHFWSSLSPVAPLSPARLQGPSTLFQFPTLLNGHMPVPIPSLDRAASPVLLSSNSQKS
# In short: as §1
# FEV = target: T7, FEV (Homo sapiens, UniProt Q99581 1-238); details: protein: recombinant; tags: N-terminal GST; dsDNA, one strand shown
# T7 sequence: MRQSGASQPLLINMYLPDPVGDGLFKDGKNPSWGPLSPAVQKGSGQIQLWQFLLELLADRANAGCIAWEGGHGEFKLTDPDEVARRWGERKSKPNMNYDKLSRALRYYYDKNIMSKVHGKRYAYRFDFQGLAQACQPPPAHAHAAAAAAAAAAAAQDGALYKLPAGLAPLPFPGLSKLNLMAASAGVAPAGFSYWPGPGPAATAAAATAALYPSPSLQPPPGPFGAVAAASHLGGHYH
# In short: as §1
# ETV5 = ETV5 (Homo sapiens, UniProt P41161 1-510); details: protein: recombinant; tags: N-terminal GST; dsDNA, one strand shown
# In short: as §1
# HSF1 = HSF1 (Homo sapiens, UniProt Q00613 1-529); details: protein: recombinant; tags: N-terminal GST; chain copies: 3; dsDNA, one strand shown
# In short: as §1
# SPIC = target: T8, SPIC (Homo sapiens, UniProt Q8N5J4 1-248); details: protein: recombinant; tags: N-terminal GST; dsDNA, one strand shown
# T8 sequence: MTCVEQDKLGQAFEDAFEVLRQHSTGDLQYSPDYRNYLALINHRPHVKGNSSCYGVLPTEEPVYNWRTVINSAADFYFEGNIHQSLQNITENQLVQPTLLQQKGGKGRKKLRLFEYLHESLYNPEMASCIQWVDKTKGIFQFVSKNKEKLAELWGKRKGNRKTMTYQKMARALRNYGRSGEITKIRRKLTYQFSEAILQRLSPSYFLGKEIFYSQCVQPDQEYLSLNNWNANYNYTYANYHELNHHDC
# In short: as §1
# ELF4 = ELF4 (Homo sapiens, UniProt Q99607 1-663); details: protein: recombinant; tags: N-terminal GST; dsDNA, one strand shown
# In short: as §1
# ELK4 = target: T9, ELK4 (Homo sapiens, UniProt P28324-2 1-405); details: protein: recombinant; tags: N-terminal GST; dsDNA, one strand shown
# T9 sequence: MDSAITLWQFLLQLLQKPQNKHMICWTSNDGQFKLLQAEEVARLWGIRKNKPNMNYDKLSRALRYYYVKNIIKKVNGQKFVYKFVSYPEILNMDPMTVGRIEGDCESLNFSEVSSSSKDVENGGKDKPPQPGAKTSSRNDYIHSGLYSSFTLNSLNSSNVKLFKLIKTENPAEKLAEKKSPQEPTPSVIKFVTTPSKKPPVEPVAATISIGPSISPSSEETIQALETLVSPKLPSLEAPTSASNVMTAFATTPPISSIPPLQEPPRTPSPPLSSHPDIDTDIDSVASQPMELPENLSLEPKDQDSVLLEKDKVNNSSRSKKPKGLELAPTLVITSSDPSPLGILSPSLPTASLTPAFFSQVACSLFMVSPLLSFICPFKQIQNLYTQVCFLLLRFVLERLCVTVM
# In short: as §1
# ELF3 = target: T10, ELF3 (Homo sapiens, UniProt P78545 1-371); details: protein: recombinant; tags: N-terminal GST; dsDNA, one strand shown
# T10 sequence: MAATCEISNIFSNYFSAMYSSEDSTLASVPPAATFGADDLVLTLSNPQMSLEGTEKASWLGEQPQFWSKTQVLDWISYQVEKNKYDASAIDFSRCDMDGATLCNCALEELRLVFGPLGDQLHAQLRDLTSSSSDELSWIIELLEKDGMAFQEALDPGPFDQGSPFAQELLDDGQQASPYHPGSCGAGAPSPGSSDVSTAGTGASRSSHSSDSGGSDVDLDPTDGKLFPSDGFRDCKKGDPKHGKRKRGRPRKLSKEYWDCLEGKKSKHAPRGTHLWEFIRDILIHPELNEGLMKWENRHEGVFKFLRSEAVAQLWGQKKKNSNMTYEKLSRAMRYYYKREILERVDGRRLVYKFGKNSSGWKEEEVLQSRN
# In short: as §1
# CRX = CRX (Homo sapiens, UniProt O43186 1-299); details: protein: recombinant; tags: N-terminal GST; dsDNA, one strand shown
# In short: as §1
# ETV1 = ETV1 (Homo sapiens, UniProt P50549 1-477); details: protein: recombinant; tags: N-terminal GST; dsDNA, one strand shown
# In short: as §1
# Chain of ETV1 (P50549 whole entry): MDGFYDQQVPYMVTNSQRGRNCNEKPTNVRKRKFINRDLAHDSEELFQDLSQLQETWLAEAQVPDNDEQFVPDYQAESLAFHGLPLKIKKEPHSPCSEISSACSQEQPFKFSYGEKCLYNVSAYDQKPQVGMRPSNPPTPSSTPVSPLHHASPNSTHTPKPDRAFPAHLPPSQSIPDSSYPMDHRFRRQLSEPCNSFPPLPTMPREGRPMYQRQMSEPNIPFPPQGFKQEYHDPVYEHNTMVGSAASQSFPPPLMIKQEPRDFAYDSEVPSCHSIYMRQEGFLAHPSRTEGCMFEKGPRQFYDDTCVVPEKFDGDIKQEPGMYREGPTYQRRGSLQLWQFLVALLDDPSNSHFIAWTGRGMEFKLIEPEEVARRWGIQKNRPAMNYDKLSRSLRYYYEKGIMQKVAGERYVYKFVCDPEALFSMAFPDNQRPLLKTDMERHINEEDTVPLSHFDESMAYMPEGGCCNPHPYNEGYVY
# Chain of SPIB (Q01892 whole entry): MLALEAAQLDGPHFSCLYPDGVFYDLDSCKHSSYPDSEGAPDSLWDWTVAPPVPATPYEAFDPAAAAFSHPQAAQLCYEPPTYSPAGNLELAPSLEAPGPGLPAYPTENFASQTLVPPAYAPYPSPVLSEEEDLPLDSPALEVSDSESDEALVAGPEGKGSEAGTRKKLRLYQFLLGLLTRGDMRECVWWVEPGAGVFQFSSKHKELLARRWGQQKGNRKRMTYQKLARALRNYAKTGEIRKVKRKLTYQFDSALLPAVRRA
# Chain of CRX (O43186 whole entry): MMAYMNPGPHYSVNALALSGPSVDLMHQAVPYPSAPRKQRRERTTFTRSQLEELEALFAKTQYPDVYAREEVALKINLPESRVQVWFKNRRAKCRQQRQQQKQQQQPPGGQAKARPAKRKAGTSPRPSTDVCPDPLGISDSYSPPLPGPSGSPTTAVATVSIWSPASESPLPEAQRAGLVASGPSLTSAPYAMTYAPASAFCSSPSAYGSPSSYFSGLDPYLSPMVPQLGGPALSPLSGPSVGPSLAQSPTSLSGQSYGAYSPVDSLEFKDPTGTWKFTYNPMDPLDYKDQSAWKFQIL
# Chain of ETV5 (P41161 whole entry): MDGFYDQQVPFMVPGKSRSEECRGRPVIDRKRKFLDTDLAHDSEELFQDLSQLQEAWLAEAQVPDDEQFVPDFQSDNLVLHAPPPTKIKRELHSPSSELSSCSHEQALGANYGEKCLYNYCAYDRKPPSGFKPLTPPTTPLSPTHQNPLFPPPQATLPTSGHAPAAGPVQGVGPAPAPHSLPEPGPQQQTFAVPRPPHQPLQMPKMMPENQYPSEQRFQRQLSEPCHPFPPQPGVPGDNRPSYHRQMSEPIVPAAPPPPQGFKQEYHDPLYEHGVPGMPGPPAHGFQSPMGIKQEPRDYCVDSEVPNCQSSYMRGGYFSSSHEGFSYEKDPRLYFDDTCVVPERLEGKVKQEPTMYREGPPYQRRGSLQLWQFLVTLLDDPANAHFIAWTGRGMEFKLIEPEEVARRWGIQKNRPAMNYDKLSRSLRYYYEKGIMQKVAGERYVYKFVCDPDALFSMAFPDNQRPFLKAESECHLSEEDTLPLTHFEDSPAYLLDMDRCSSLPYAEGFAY
# Chain of HSF1 (Q00613 whole entry): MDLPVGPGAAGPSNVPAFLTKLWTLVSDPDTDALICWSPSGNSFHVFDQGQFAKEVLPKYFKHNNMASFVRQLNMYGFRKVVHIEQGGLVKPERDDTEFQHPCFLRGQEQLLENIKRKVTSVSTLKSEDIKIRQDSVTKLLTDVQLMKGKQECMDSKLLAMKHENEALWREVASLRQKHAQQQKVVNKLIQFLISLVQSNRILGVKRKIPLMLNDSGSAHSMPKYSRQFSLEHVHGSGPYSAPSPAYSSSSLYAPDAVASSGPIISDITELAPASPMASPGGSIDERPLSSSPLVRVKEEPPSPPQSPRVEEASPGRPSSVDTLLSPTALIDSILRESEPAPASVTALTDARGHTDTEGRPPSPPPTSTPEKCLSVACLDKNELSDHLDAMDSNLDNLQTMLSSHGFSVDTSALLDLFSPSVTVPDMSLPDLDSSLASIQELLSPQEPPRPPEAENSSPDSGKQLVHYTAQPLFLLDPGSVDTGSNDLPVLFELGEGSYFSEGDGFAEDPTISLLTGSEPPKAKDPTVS
# Chain of ELF4 (Q99607 whole entry): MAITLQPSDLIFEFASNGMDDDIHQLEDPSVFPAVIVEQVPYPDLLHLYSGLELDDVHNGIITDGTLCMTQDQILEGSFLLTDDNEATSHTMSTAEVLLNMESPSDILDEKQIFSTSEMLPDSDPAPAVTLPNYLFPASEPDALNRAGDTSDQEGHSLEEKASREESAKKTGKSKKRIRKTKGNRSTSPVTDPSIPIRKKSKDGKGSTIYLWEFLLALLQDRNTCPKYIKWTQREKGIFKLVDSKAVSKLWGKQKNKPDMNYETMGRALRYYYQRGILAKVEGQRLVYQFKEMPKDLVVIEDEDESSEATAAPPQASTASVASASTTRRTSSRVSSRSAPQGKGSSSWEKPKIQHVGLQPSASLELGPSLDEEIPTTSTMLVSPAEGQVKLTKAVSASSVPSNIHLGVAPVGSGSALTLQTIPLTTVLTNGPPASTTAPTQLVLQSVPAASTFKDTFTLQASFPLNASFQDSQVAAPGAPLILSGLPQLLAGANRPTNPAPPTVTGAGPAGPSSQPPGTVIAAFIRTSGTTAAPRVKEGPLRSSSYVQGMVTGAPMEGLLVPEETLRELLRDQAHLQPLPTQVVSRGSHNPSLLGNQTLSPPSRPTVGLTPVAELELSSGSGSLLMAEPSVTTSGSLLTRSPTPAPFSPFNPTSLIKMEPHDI
# Chain of ELF1 (P32519 whole entry): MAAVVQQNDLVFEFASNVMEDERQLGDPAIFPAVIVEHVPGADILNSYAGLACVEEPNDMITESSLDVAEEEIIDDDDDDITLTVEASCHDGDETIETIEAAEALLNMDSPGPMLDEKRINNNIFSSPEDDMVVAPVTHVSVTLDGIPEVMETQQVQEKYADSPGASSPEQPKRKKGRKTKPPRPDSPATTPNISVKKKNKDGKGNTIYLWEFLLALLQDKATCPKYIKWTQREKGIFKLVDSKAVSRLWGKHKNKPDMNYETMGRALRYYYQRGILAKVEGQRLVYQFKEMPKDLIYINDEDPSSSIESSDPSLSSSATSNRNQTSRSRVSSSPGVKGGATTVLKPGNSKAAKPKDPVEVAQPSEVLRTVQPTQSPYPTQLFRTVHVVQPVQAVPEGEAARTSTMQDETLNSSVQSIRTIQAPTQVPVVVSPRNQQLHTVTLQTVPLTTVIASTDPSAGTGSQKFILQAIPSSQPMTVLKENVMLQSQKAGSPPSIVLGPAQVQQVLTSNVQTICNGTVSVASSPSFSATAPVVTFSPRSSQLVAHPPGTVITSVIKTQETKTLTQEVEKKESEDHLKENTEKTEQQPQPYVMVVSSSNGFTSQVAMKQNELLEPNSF
sequence,measurement,setting,value
AACGTT,binding signal,FLI1,"1.07 fold enrichment (6-mer frequency, TF over GST control)"
same,binding signal,ELK1,"1.15 fold enrichment (6-mer frequency, TF over GST control)"
same,binding signal,GABPA,"1.04 fold enrichment (6-mer frequency, TF over GST control)"
same,binding signal,ERG,"1.15 fold enrichment (6-mer frequency, TF over GST control)"
same,binding signal,ELF1,"1.14 fold enrichment (6-mer frequency, TF over GST control)"
same,binding signal,EHF,"1.09 fold enrichment (6-mer frequency, TF over GST control)"
same,binding signal,SPI1,"1.06 fold enrichment (6-mer frequency, TF over GST control)"
same,binding signal,SPIB,"1.15 fold enrichment (6-mer frequency, TF over GST control)"
same,binding signal,ELK3,"1.28 fold enrichment (6-mer frequency, TF over GST control)"
same,binding signal,FEV,"1.08 fold enrichment (6-mer frequency, TF over GST control)"
same,binding signal,ETV5,"1.07 fold enrichment (6-mer frequency, TF over GST control)"
same,binding signal,HSF1,"1.32 fold enrichment (6-mer frequency, TF over GST control)"
same,binding signal,SPIC,"1.23 fold enrichment (6-mer frequency, TF over GST control)"
same,binding signal,ELF4,"1.14 fold enrichment (6-mer frequency, TF over GST control)"
same,binding signal,ELK4,"1.02 fold enrichment (6-mer frequency, TF over GST control)"
same,binding signal,ELF3,"1.05 fold enrichment (6-mer frequency, TF over GST control)"
same,binding signal,CRX,"1.02 fold enrichment (6-mer frequency, TF over GST control)"
same,binding signal,ETV1,"1.1 fold enrichment (6-mer frequency, TF over GST control)"
